Data on 30 molecules can be found in PubChem BioAssay (EPA / NIEHS).

Where a structure was tested more than once in an assay, its records may differ in their call. Active and inactive are the calls of the source. How the source made its calls: active means hit-call score of the fitted dose curve at least 0.9, where 1 is the maximum; inactive means score below 0.9.

Read-out in the assay: TIMP metallopeptidase inhibitor 1 (TIMP1), TIMP1 (gene 7076)
Kind of assay: BSK_MyoF_TIMP1: BioMAP Diversity Plus: MyoF Assay for TIMP metallopeptidase inhibitor 1 (TIMP1) Biomarker Activity (AID 2284269). Conditions: primary human lung fibroblasts. The procedure: BSK_MyoF is a cell-based, multiplexed-readout assay that uses lung fibroblasts, […], with measurements taken at 24 hours after chemical dosing in a microplate: 96-well plate.BSK_MyoF_TIMP1 is an assay component measured in the BSK_MyoF assay. It measures TIMP-1 antibody related to regulation of gene expression using ELISA technology.Data from the assay component BSK_MyoF_TIMP1 was analyzed at the endpoint, BSK_MyoF_TIMP1, in the positive analysis fitting direction relative to DMSO as the negative control and baseline of activity. Using a type of binding reporter, gain or loss-of-signal activity can be used to understand protein changes. To generalize the intended target to other relatable targets, this assay endpoint is annotated to the 'protease' intended target family, where the subfamily is 'matrix metalloproteinase'.
The levels of cell surface (or secreted, indicated by the prefix "s") biomarker endpoints were measured by ELISA. Overt cytotoxicity to cells in confluent adherent cultures (all systems other than the BT system) was assessed by measuring total protein levels using sulforhodamine B (SRB) staining in parallel cultures at the time of biomarker measurements, indicated as SRB endpoints. For proliferation assays for adherent cell types, individual cell types are cultured at sub-confluence and relative cell numbers quantified by SRB staining at time points optimized for each system (48 h: 3C and CASM3C systems; 72 h: BT and HDF3CGF systems; 96 h: SAg system). SRB was performed by staining cells with 0.1% SRB after fixation with 10% TCA and reading wells at 560 nm.Viability and proliferation of PBMC (T cells) was quantified by Alamar Blue reduction for the SAg and BT systems. For PBMC viability (referred to as PBMC Cytotoxicity within the assay endpoint names), cells were plated (75,000/well in a 96-well plate) and then chemical samples added for 1 h before addition of activators, SEB and TSST-1 (20 ng/mL final concentration each). Cells were incubated for 90 h. Then, Alamar Blue (20 uL/well) (Invitrogen, Cat DAL1100) was added for 6 h, and the plates were read with a fluorescence microplate reader at 546/580 nm (excitation/emission). For PBMC proliferation, cells were plated and activated as above but incubated for only 16 h prior to addition of Alamar Blue. Plates were read after 6 h.
Broadly, the AC50 is the concentration giving half of the maximal activity seen. Consider `CCCCCCCCCCCC#N`, for which the AC50 was 31.4 µM (active).
In the case of `Nc1ccc(-c2ccc(N)c(N)c2)cc1N`, the outcome was inactive.
Still for that read-out and setting: the value for `C=CCN(CC=C)C(=O)C(Cl)Cl` was “inactive”; that for `CCCOC(=O)c1ccccc1C(=O)OCCC` was “inactive”; that for `Oc1cc(Cl)ccc1Cl` was “inactive”.
Consider `CC(=O)/C=C/c1ccccc1`, for which the result was inactive.
As to `O=S(=O)(c1ccccc1)c1ccccc1`, the outcome was inactive.
Consider `O=C1C(Cl)=C(Cl)C(=O)C(Cl)=C1Cl`, for which the AC50 was 28 µM (active).
`O=C1C=CC(=O)C=C1`: the result was inactive and the AC50 was 30.3 µM (active).
On to `CC(C)(C)C(O)C(Oc1ccc(-c2ccccc2)cc1)n1cncn1` (stereo unspecified), for which the AC50 was 17.1 µM (active).
`COCC(=O)N(c1c(C)cccc1C)N1CCOC1=O`: the result was inactive.
`O=[N+]([O-])C=Cc1ccccc1`: the AC50 is 13.2 µM (active).
With `O=c1c2ccccc2c(=O)c2c1cc(Cl)c1[nH]c3c([nH]c12)c(Cl)cc1c(=O)c2ccccc2c(=O)c13`, the result was inactive.
For `CC(C)CCCCCCCOP(=O)(Oc1ccccc1)Oc1ccccc1`, the AC50 is 20 µM (active).
Turning to `O=C(O)CCCc1ccc(N(CCCl)CCCl)cc1`, the result was inactive.
As for `CC(C)(C)C(=O)CCl`, the outcome was inactive.
On the same count and under the same terms, the value for `O=c1[nH]c(Cl)c(Cl)cc1Cl` was “inactive”.
In the case of `CCC(C)c1cc([N+](=O)[O-])cc([N+](=O)[O-])c1OC(=O)C=C(C)C` (stereo unspecified), the AC50 was 13.5 µM (active).
Take `Cc1ccc(OP(=O)(Oc2ccc(C)cc2)Oc2ccc(C)cc2)cc1` (tested in a mixture with another compound): the outcome was inactive.
On the same count and under the same terms, the value for `CCc1cc(C)cc(CC)c1-c1c(OC(=O)C(C)(C)C)n2n(c1=O)CCOCC2` was “inactive”.
For the molecule `c1ccc(Nc2ccc3ccccc3c2)cc1`, the AC50 is 34.4 µM (active).
Same read-out and setting: the value for `CC(C)(c1cc(Cl)c(O)c(Cl)c1)c1cc(Cl)c(O)c(Cl)c1` was 9.55 µM (active).
On to `COC(C)(C)CCC[C@H](C)C/C=C/C(C)=C/C(=O)OC(C)C`, for which the result was inactive.
Take `O=P1(NCCCl)OCCCN1CCCl` (stereo unspecified): the result was inactive.
Same read-out and setting: the value for `CNC(=O)Oc1cc(C)c(SC)c(C)c1` was “inactive”; that for `Clc1ccc(-c2ccccc2)cc1` was “inactive”; that for `C=CC(=O)OCC(CC)CCCC` (stereo unspecified) was “inactive”.
On the same count and under the same terms, the value for `CC(C)COP(=O)(OCC(C)C)OCC(C)C` was “inactive”; that for `CC(C)CCCCCCCOC(=O)c1ccccc1C(=O)OCCCCCCCC(C)C` was “inactive”; that for `CC1(C)[C@H](C(=O)O[C@H](C#N)c2cccc(Oc3ccccc3)c2)[C@@H]1C=C(Br)Br` was “inactive”.
